# SMARCA2 act: activators of SMARCA2 function | MG213 cells, MMTV-luciferase reporter, dexamethasone, overnight | activation, % at 9.1 µM | 370,000 compounds, 1% hits; in the data active means activation above about 7.8%;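 further: 0% = vehicle wells and 100% = reference activator wells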
# MITF act: increases MITF-driven TRPM1 promoter luciferase signal. activation, % at 12.5 µM. 300,000 compounds, 0.75% hits. SK-MEL-5 TRPM1-promoter luciferase, 24 h; % of positive control, neutral wells = 0;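 active means mean activation of at least 80% with every replicate also reaching 80%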;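 further: 0% = neutral control wells and 100% = parthenolide positive control wells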
# esBAF inh: SWI/SNF esBAF complex inhibition; mouse ES cells, Bmi1-luciferase knock-in reporter, 24 h; 100% = twice the neutral-well signal; reporter increase, % at 12.5 µM; 350,000 compounds, 2% hits; AID 602393; in the data active means activation above about 40%;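 further: 0% = median of the plate's neutral control wells and 100% = double that signal; a rise in the Bmi1 reporter signal indicates esBAF inhibition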
# FGF22 binding: shifts melting point of recombinant human FGF22; Q9HCT0; recombinant FGF22 thermal shift, SYPRO orange fluorescence; percent of sucrose octasulfate shift, DMSO zero; activity (Tm shift, normalised), % at 9.99 µM; 340,000 compounds, 1.5% hits; AID 651658;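 active means mean Tm shift, scaled 0 neutral to 100 positive control, at about 1.3% or above, every replicate too, limit read from the data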
# Target sequence (Q9HCT0 whole entry, looked up): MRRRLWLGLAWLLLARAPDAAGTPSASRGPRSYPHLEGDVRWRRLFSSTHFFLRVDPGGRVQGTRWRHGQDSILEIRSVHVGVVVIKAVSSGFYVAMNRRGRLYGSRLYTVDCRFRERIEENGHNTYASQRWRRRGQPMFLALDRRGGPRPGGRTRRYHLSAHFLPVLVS
# Wnt bcat act: activators of Wnt/beta-catenin signaling; Wnt/beta-catenin reporter cell assay, activator, plate reader; activation, % at 9.35 µM; 300,000 compounds, 1.2% hits; AID 743398; in the data active means activation above about 30%, passing the limit was not always enough;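 further: 0% = neutral control wells and 100% = positive control wells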
# MLL AF4-AF9 inh: inhibitors of human MLL-AF4/AF9 interaction; inhibition, % at 10 µM; 350,000 compounds, 0.47% hits; P42568; AlphaScreen, biotin-AF4 peptide binding to FLAG-AF9;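 active means every replicate reaching a set inhibition limit, whatever the replicate mean, cut at about 25% in these data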;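 further: 0% = plate neutral control median and 100% = total signal loss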
# Starred values were filed as active, the others as inactive; ? = inconclusive; / = not tested or not shown. This is a sample that favours compounds with a hit; in the whole collection about 4.3% have one here.
SMILES,SMARCA2 act,MITF act,esBAF inh,FGF22 binding,Wnt bcat act,MLL AF4-AF9 inh
c1ccc(-c2nn3c(-c4ccccc4)nnc3o2)cc1,0,/,18,0,12,-1
Cc1ccc(NC(=O)CN(C)C(=O)c2ccc(S(=O)(=O)N(C)c3ccccc3)cc2)cc1,-4,0,-9,43*,-2,-12
COc1cccc(NC(=O)CN(C)CC(=O)Nc2ccc3c(c2)OCO3)c1,2,-5,5,/,-4,-1
COc1ccc(NC(=O)N(C)C[C@H]2Oc3ccc(NC(=O)Cc4ccccc4)cc3C(=O)N([C@@H](C)CO)C[C@@H]2C)cc1,/,/,6,0,/,0
COc1cccc(NC(=O)N[C@@H]2C=C[C@@H](CC(=O)NCc3ccccn3)O[C@H]2CO)c1,/,/,1,0,/,1
COCCNC(=O)Cc1ccc(F)cc1,-1,-11,/,0,/,0
COc1ccc(C2CC(c3ccc(Cl)cc3)=NN2C(C)=O)cc1 (stereo unspecified),0,41,52*,0,13,2
COc1cccc2c(SCC(=O)N/N=C/c3ccc(O)cc3O)cc(C)nc12,-5,-21,5,3.0*,-3,-1
COc1cccc(CN2CC3(CN(Cc4ccccn4)C3)c3c([nH]c4cc(OC)ccc34)[C@H]2CO)c1,/,/,/,0,/,1
Cn1c(=O)c2cn3c(c2n(C)c1=O)C(c1ccccc1)CC(c1ccccc1)=N3 (stereo unspecified),-1,-21,77*,/,-3,/
Cc1ccc(/C=C/S(=O)(=O)NCC(=O)O)cc1,1,15,/,43*,0,-1
O=C(NCc1nnc(SCC(=O)N2CCCc3ccccc32)o1)c1ccco1,1,-8,3,0,46*,-6
CCCNC(=O)Cn1c(=O)/c(=C/c2ccc(-c3cccc([N+](=O)[O-])c3)o2)s/c1=C\C(=O)C(C)(C)C,0,9,/,44*,0,5
C[C@@H]1CN([C@H](C)CO)C(=O)Cc2cc(NC(=O)NC3CCCCC3)ccc2O[C@H]1CN(C)Cc1ccc(C(=O)O)cc1,/,/,4,0,/,-2
O=C(NCc1nnc2c3ccccc3c(-c3ccccc3)nn12)c1ccccc1Cl,-2,-6,/,44*,-9,0
COC(c1ccccc1)c1nnc(CCC(=O)N2CCN(Cc3cccs3)CC2)o1 (stereo unspecified),5,-3,/,0,0,-2
Cc1ccc(CCNC(=O)C2CC(c3ccccc3[N+](=O)[O-])=NO2)cc1 (stereo unspecified),0,-5,-1,0,0,-14
COc1ccc(CN(C)C[C@@H]2OCCCC[C@H](C)Oc3ccc(NC(=O)CCC(F)(F)F)cc3C(=O)N([C@H](C)CO)C[C@@H]2C)cc1,/,/,-14,-1,/,3
CO[C@@H]1CN(C)C(=O)c2ccc(NC(=O)Cc3ccccc3)cc2OC[C@@H](C)N(C(C)=O)C[C@H]1C,/,/,1,0,/,0
c1c2c(cc3sc(N4CCOCC4)nc13)OCCO2,-3,-43,-79,/,-10,/
NC(=O)C1CCN(C2=C(NS(=O)(=O)c3ccc(Cl)cc3)C(=O)c3ccccc3C2=O)CC1,2,-16,/,-1,0,17
O=C(Nc1ccccn1)c1ccc(Br)s1,3,/,48*,0,0,0
CC1(C)CC(NC(=S)NC2CC2)CC(C)(C)N1,-2,10,/,43*,0,-2
COC(=O)c1c(-c2ccc(N(C)C)cc2)sc2ccc(OC)cc12,-5,79,23,0,20,-9
Cc1nc(N)sc1N=Nc1ccccc1C(F)(F)F,7,159*,?,0,28,13
SMILES,SMARCA2 act,MITF act,esBAF inh,FGF22 binding,Wnt bcat act,MLL AF4-AF9 inh
O=C(Nc1ccc(F)cc1)c1ccc2c(=O)n3c(nc2c1)CCCCC3,-1,68,57*,0,17,-1
CN(C)c1ccnc(Oc2ccc(C(C)(C)C)cc2)c1C#N,1,48,52*,/,/,/
COc1cc2c(cc1OC)C1CCc3cc4c(cc3C1N=C2)OCO4 (stereo unspecified),0,/,32,0,51*,0
C[C@@H]1CCCCO[C@@H](CN(C)C(=O)Nc2ccccc2)[C@@H](C)CN([C@@H](C)CO)C(=O)c2cc(NC(=O)Nc3ccc(C(F)(F)F)cc3)ccc2O1,/,/,/,0,/,35*
COC(=O)c1c(NC(=O)c2ccc(C)cc2)csc1C,4,/,/,0,36*,-5
O=C(CCC(=O)c1cccs1)OCC(=O)N1CCN(C(=O)c2ccco2)CC1,1,-3,-6,/,/,/
Cc1cc2nc(C3CCN(C(=S)NCC(C)C)CC3)[nH]c2cc1C,-1,-3,/,1.9*,/,1
O=C(Nc1cc2c(cc1Br)OCCCO2)c1ccccc1,3,46,/,/,52*,/
Cc1cccc(-c2nc3cc(NC(=O)C4CCCO4)ccc3o2)c1 (stereo unspecified),1,8,/,/,17,/
C[C@@H]1CN([C@@H](C)CO)C(=O)c2cc(-c3ccccc3)cnc2O[C@H]1CN(C)C(=O)Cc1ccccc1,/,/,7,0,/,1
COc1cc(/C=C/C(=O)Nc2nc3ccc(S(=O)(=O)NC(C)C)cc3s2)cc(OC)c1OC,0,12,/,/,/,/
Cc1c(C(=O)/C=C/N(C)C)nnn1-c1ccc(Cl)c(Cl)c1,-5,/,/,0,48*,-12
CCN(CC)c1ccc(C(=O)NNC(=O)CCl)cc1,7,-5,-2,44*,1,4
COc1ccc(C#Cc2ccc3c(c2)[C@@H]2[C@@H](CCN2C(=O)C2CCCCC2)[C@@H](CO)N3)cc1,/,/,-1,/,/,/
CCSc1nnc(NC(=O)C2CCCN(C(=O)c3ccc(Cl)cc3)C2)s1 (stereo unspecified),0,/,3,0,-3,4
Cc1cccc(Nc2nnc(SCC(=O)NCC3CCCO3)s2)c1 (stereo unspecified),1,-1,13,0,5,2
COc1ccc(CNC(=O)CNC(=O)N2CC(=O)Nc3ccccc32)cc1,-2,4,1,0,2,-1
C[C@@H]1CCCCO[C@H](CN(C)C(=O)Nc2ccccc2)[C@@H](C)CN([C@@H](C)CO)C(=O)c2cc(NS(=O)(=O)c3cn(C)cn3)ccc2O1,/,/,-1,1,/,1
O=C(O)c1ccc(Cn2cc(C(F)(F)F)ccc2=O)cc1,1,-15,-4,43*,-4,-1
O=C(Nc1ccc2c(c1)OCO2)c1ccc2nc[nH]c2c1,6,77,49*,/,/,/
CS(=O)(=O)Nc1ccc2c(c1)[C@H]1C[C@H](CC(=O)N3CCCCC3)O[C@@H](CO)[C@H]1O2,/,/,-4,0,/,/
